Screening results (PubChem BioAssay)
This is a sample that favours compounds with a hit; in the whole collection about 17% have one here.
TDP1 cell CPT: DT40-hTDP1 cell growth loss with CPT. chicken DT40 Tdp1-/-;hTDP1 cells + 20 nM CPT, ATP luminescence, 48 h. Potency, µM (doses to about 46.2 µM), without a hit: at the top dose activity change, negative = growth inhibition, actives largely listed as inhibitors. 12% of 420,000 active. AID 686979; further: on the % scale 0 is the no-effect control and ±100 the full control effect; nearly all actives have a fitted effect of over 55% in size
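Cell growth measured by CellTiter-Glo luminescence after a minimum 48 h, 37 C compound exposure with 20 nM CPT in Tdp1-knockout DT40 cells stably expressing hTDP1, seeded 400/well; qHTS titration format.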
DT40 TDP1 no CPT: qHTS for Inhibitors of human tyrosyl-DNA phosphodiesterase 1 (TDP1): qHTS in cells in absence of CPT | DT40 Tdp1-/- hTDP1 cells, no CPT, ATP luminescence, 48 h | Potency, µM (highest dose often 46.2 µM), for inactives: at the highest dose activity change, negative = growth inhibition, hits mostly inhibitors | 15% of 420,000 active | AID 686978, 2013; further: on the % scale 0 is the no-effect control and ±100 the full control effect; nearly all actives have a fitted effect of over 55% in size
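Readout: luminescence from CellTiter-Glo after 30 min in the dark at RT. Cells: DT40 Tdp1-/- with stable hTDP1, 400/well. Exposure: compounds alone, ≥48 hr, 37 °C.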
ClpP mod: qHTS Assay for Activators of ClpP; Potency, µM (top dose mostly 57.5 µM), for inactives: top-dose activity change, negative = active; ATP-dependent Clp protease proteolytic subunit (Bacillus subtilis (strain 168)), P80244; purified B. subtilis ClpP, FRET peptide cleavage, 20 min; 1.9% of 340,000 active; active means well fitted falling curve with a large enough effect; inconclusive means small, poorly fitted or top-dose-only effect; inactive means no such curve, though single readings can be large or run the other way; further: the source files actives as falling curves though it sought activators and does not explain the sign; nearly all actives have a fitted effect of over 65% in size
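Buffer: 100 mM Tris/HCl pH8, 100 mM KCl, 0.05% low protease BSA, 2.5% glycerol, 0.01% Tween-20. ClpP 10 microg/mL final; 20 min RT; delta FRET normalized to ADEP and DMSO controls.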
TDP1 block: blocks human tyrosyl-DNA phosphodiesterase 1; recombinant TDP1, AlphaScreen DNA substrate cleavage; Potency, µM (top dose mostly 130 µM), for inactives: top-dose activity change, negative = inhibition, most hits filed as inhibitors; Q9NUW8; AID 485290; 0.28% of 350,000 active; further: on the % scale 0 is the no-effect control and ±100 the full control effect; nearly all actives have a fitted effect of over 40% in size
Target sequence (Q9NUW8 whole entry, looked up): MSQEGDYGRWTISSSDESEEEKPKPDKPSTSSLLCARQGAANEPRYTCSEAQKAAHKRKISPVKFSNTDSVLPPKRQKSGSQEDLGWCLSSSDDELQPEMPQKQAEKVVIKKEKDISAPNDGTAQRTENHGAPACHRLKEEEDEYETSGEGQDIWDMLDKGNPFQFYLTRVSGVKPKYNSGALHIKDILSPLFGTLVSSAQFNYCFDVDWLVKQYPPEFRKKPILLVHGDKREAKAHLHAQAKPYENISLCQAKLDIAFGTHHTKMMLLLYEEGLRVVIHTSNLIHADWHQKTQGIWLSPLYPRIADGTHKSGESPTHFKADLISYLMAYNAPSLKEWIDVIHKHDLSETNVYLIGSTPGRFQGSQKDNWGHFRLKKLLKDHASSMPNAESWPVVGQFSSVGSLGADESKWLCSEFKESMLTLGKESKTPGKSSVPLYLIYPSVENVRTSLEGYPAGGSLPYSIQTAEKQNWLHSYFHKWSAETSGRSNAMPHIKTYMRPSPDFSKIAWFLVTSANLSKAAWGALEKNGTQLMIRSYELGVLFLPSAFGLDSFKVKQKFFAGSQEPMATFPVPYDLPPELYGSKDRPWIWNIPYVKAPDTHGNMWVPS
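AlphaScreen read-out: signal falls as enzyme removes the 3' tyrosine-FITC from a 5'-biotinylated DNA oligo (15 nM, 5 min, RT). Enzyme was E. coli-made recombinant Tdp1 at 1 nM, exposed to compound for 15 min beforehand; beads 10 ug/ml, 10 min.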
* marks the source's active call; other numbers are inactive results; ? = inconclusive; nt = no result shown; [ ] = remark or other dose. Unless noted, the call rests on the fitted dose curve; in most records, active means well fitted curve in the direction sought with a large enough effect; inconclusive means small, poorly fitted or top-dose-only effect, or another doubt; inactive means no such curve, though single readings can be large; an effect the other way counts as inactive or inconclusive. Potency means the concentration at half of the fitted maximal effect.

SMILES | TDP1 cell CPT | DT40 TDP1 no CPT | ClpP mod | TDP1 block
CC(=O)N1CCC[C@@]2(CCN(C(c3ccccc3)c3ccccc3)C2)C1 | 10.9% | -6.9% | nt | nt
COc1ccc(-c2cc(C(=O)Nc3nc4c(C)cccc4s3)c3ccccc3n2)cc1OC | 16.4µM* | 20.6µM* | -5.0% | 5.8%
OCC1CCCCN1CCNCc1cn[nH]c1-c1cccc2ccccc12 (stereo not given) | -11.8% | 16.3% | 0.5% | nt
CC[C@H](C)[C@H](NC(=O)[C@H](Cc1ccc(O)cc1)NC(=O)[C@@H]1CCCN1C(=O)[C@H](CCCN=C(N)N)NC(=O)[C@H](CCCN=C(N)N)NC(=O)[C@@H]1CCCN1C(=O)[C@H](CCCCN)NC(=O)[C@H](CC(N)=O)NC(=O)[C@H](CCC(N)=O)NC(=O)[C@H](Cc1ccc(O)cc1)NC(=O)[C@H](CC(C)C)NC(=O)[C@@H]1CCC(=O)N1)C(=O)N[C@@H](CC(C)C)C(=O)O | nt | nt | nt | 6.9%
O=S(=O)(N/N=C/c1cccnc1)c1ccc(Cl)c(Cl)c1 | ? | -24.8% | nt | 6.2%
CCOc1ncccc1C(=O)N1CCN(C(c2ccccc2)c2ccccc2)CC1 | 13µM* | 13µM* | nt | 0.0%
CC(NC(=O)CCn1ccc2cc(S(=O)(=O)N3CCCC3)ccc21)c1ccccc1 (stereo not given) | -10.2% | -8.7% | -1.2% | 4.8%
Fc1ccc(N=c2ssnc2Cl)c(F)c1 | 7.31µM* | 9.2µM* | nt | -5.9%
CCOC(=O)c1ccc(Nc2nnc3nc(C)cc(C)n23)cc1 | -8.5% | -7.3% | -7.2% | 0.0%
O=C(CSc1nnc(-c2ccc(S(=O)(=O)N3CCCC3)cc2)o1)NCc1ccccc1 | 23.1µM* | 18.4µM* | -1.6% | 7.8%
Cc1ccnc(NC(=O)c2ccc([N+](=O)[O-])o2)c1 | 20.6µM* | ? | 29.6% | -6.6%
CSc1ccccc1OCc1cc(C(=O)N2CCc3sccc3C2)no1 | ? | -0.1% | 1.5% | 4.2%
Cc1cccc(NS(=O)(=O)c2cn(C)c(=O)n(C)c2=O)c1C | 0.0% | -0.4% | 1.7% | nt
O=C(COC(=O)c1cccc(Br)c1)NCC1CCCO1 (stereo not given) | -10.0% | -3.2% | nt | 1.2%
COc1cc(-c2coc3c(C(=O)NCc4ccc(C(F)(F)F)cc4)cccc23)ccc1O | 14.6µM* | 20.6µM* | -26.4% | nt
COCCNCC(=O)Nc1ccc(C)c(S(=O)(=O)N2CCCCC2)c1 | 7.0% | -2.9% | nt | -2.7%
Cc1cc(C)cc(NC(=S)NCCSc2ccc(Cl)cc2)c1 | ? | 20.6µM* | nt | -2.7%
COc1ccc(CN(CCC#N)CCC2(c3ccccc3)CC(C)N(C)CC2C)cc1OC (stereo not given) | 3.0% | -15.6% | nt | 2.4%
CC(C)c1cc(C(C)C)c(S(=O)(=O)N2c3ccccc3[C@@]3(Br)C[C@H]4C(=O)N[C@@H](Cc5ccccc5)C(=O)N4[C@@H]23)c(C(C)C)c1 | 11.6µM* | 11.6µM* | -6.3% | nt
Cc1cccc(C)c1NC(=O)CN(C)CC(=O)Nc1sc2c(c1C(N)=O)CCC2 | ? | ? | nt | 5.3%
O=C1C(c2ccc(F)cc2)N(CCc2ccccc2)C(=O)CN1C1CCCCCC1 (stereo not given) | ? | 13µM* | 0.3% | 5.2%
CC(C)[n+]1ccn(C2=C([O-])c3ccccc3C(=O)/C2=N\S(=O)(=O)c2ccccc2)c1 | ? | 18.4µM* | nt | 8.4%
CCOC(=O)c1nc(N2CCN(c3ccc(F)cc3)CC2)c2c(C)noc2n1 | -23.3% | -13.4% | -0.2% | 3.0%
CN(C(=O)c1cccc(NC(=O)Cc2ccc(NC(=O)C3CCN(C(=O)C4CC4)CC3)cc2)c1)C1CCCC1 | -13.3% | -13.8% | 0.7% | nt
COc1ccc(-c2ccc(=O)n(CC(=O)Nc3ccc(N(C)C)cc3)n2)cc1 | 0.9% | 1.4% | -0.1% | 8.5%
SMILES | TDP1 cell CPT | DT40 TDP1 no CPT | ClpP mod | TDP1 block
C=CCn1c(=O)c2c3c(sc2n2c(Nc4ccc(C(=O)OCC)cc4)nnc12)CCCC3 | 13µM* | 11.6µM* | -10.6% | 3.4%
O=C(O)CSc1nc2ccc(NC(=O)COc3ccc(Cl)cc3)cc2s1 | -5.9% | -4.0% | -8.7% | ?
CCC(=O)N1Cc2cc(C(=O)NCCOC)nc(-c3cccc(-c4ccc(C#N)cc4)c3)c2[C@H]1CCO | -18.5% | ? | -1.1% | nt
Cn1c(SCC(=O)N2CCN(c3ccccc3)CC2)nnc1-c1cc2ccccc2o1 | ? | -27.7% | -7.7% | 2.2%
Cc1ccc(C(=O)CSc2nc3cc(C(=O)NC4CCCC4)ccc3c(=O)n2CC2CCCO2)cc1 (stereo not given) | -6.5% | -16.4% | 0.5% | 5.3%
O=C(CCn1c(=O)c2cccn2c2cccnc21)NCc1cccc(Cl)c1 | ? | -29.0% | -8.9% | 0.3%
O=C(Nc1cc(S(=O)(=O)N2CCOCC2)ccc1Cl)C(=O)c1c(-c2ccccc2)cc2ccccn12 | 20.6µM* | 23.1µM* | 3.1% | 4.0%
O=C(/C=C/c1ccco1)Nc1cccnc1 | 5.3% | 10.8% | nt | 2.5%
COc1ccc(S(=O)(=O)N2CCOC2CNC(=O)C(=O)NCCc2c[nH]c3ccccc23)cc1 (stereo not given) | 16.4µM* | ? | -3.7% | 7.9%
Cc1ccc(C)c(N2CCN(c3nc4ccc(C(=O)c5ccccc5)cc4n4cnnc34)CC2)c1 | ? | ? | -0.4% | 5.0%
CSc1ccc(Cn2nnc(C(=O)Nc3ccc(C)cc3Cl)c2N)cc1 | -24.4% | ? | ? | 5.8%
CCCCC(=O)NS(=O)(=O)c1ccc(N=NN2CCOCC2)cc1 | -6.0% | -5.8% | -0.9% | 4.7%
CC(C(=O)NCC1CCCCC1)N(C)Cc1ccc(Cl)cc1 (stereo not given) | ? | 18.4µM* | nt | 4.6%
CC1(c2ccncc2)Nc2ccccc2-c2nc3ccccc3n21 (stereo not given) | 4.9% | -1.3% | 28.2µM* | -1.1%
O=C(NCCc1ccccc1)c1cnc2sc(N3CCCCC3)nn2c1=O | 8.2µM* | 20.6µM* | 4.2% | 0.0%
O=C(c1ccccc1)c1c(-c2ccccc2)[nH]n(-c2ccccc2)c(=O)c1=O | 4.4% | -21.8% | nt | nt
CN(C)CCOCCOc1ccc(Cl)cc1C(C)(C)C | ? | ? | nt | 2.4%
CCS(=O)(=O)c1ccc(C(=O)Nc2cccc(Cl)c2)c(Cl)c1Cl | ? | 20.6µM* | 1.6% | 5.1%
Cc1onc(-c2ccccc2)c1CNC(=O)Nc1ccc(C(F)(F)F)cc1 | ? | 16.4µM* | nt | -2.5%
CN(C1CCCCC1)S(=O)(=O)c1ccc2c(c1)c(=O)c(C(=O)NCc1ccccc1Cl)cn2C | -13.7% | 0.9% | 0.7% | -2.3%
CC1(C(=O)NCc2ccncc2)Cc2c(-c3cccc(C(F)(F)F)c3)ccnc2O1 (stereo not given) | ? | ? | -7.1% | nt
Cc1cccc(C)c1NC(=O)C1(C)CN(S(C)(=O)=O)CC(=O)N1CCc1c[nH]c2ccccc12 (stereo not given) | 14.8% | 1.3% | -4.3% | nt
CC1CCCN(S(=O)(=O)c2ccc3[nH]c4c(c3c2)CCCC4)C1 (stereo not given) | 20.6µM* | ? | -13.5% | 6.7%
Cc1ccc(OCCOc2ccc(Cl)cc2Cl)c([N+](=O)[O-])n1 | ? | 16.4µM* | 1.2% | 4.7%
C/C(=N\NC(=O)c1nnn(-c2nonc2N)c1CSc1ccc(C)cc1)c1cccs1 | -17.6% | ? | 0.1% | nt
O=C(Nc1ccccc1)c1cn(CCBr)cn1 | -4.1% | 1.8% | -2.8% | nt
C[C@@H]1CC=C[C@H]2[C@H]1C(=O)N(Cc1ccccc1)[C@H]2c1cccc([N+](=O)[O-])c1 | 20.6µM* | 23.1µM* | 0.2% | 2.4%
Cc1[nH]c2ccccc2c1CN1CCC(Cc2ccccc2)CC1 | 2.59µM* | 2.59µM* | 0.6% | 6.3%
